Test results as given in PubChem BioAssay AID1159580 (chemical genetic matrix, 2015).
“And” between values parts separate entries of the source, which are not always exact repeats. Identical values can stand only once. Screen size: about 5,500 compounds; about 2,000 (36%) were called active. Another 18% or so got no clear call; they are omitted. No stated cut-off is given here; in the data, active means normalized growth mostly below about 0.91 (no sharp cut-off); inconclusive means no clear call, values can overlap the other calls; inactive means mostly above about 0.92. This is one part of the list.

Assay: chemical genetic growth profiling, strain panel (AID 1159580);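 further: tested at 20 µM; growth read once vehicle control cultures reached saturation at 30 °C; 1 = growth at the plate median or of vehicle wells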
Conditions: S. cerevisiae deletion strains, growth OD

Measured: normalized growth

CN[C@@H]1[C@@H](O[C@H]2O[C@H](CO)[C@@H](N)[C@H](O)[C@H]2O)O[C@H]2C[C@@H](N)[C@H](O[C@H]3[C@H](O)[C@@H](O)[C@H](N)C[C@@H]3N)O[C@@H]2[C@@H]1O
active: locus YDR137W, strain rgp1, stronger effect = lower value 0.702
inactive: locus YAL013W, strain DEP1, stronger effect = lower value 1.01 | locus YAL021C, strain ccr4, stronger effect = lower value 1.01 | locus YAL026C, strain drs2, stronger effect = lower value 0.995 | locus YAL030W, strain snc1, stronger effect = lower value 1.01 | locus YBL061C, strain skt5, stronger effect = lower value 1 | locus YBR009C, strain hhf1, stronger effect = lower value 1.01 | locus YBR021W, strain FUR4, stronger effect = lower value 1.01 | locus YBR023C, strain chs3, stronger effect = lower value 1.01 | locus YBR171W, strain sec66, stronger effect = lower value 1.01 | locus YBR229C, strain ROT2, stronger effect = lower value 1.02 | locus YBR231C, strain swc5, stronger effect = lower value 1.02 | locus YBR279W, strain paf1, stronger effect = lower value 1 | locus YCL011C, strain gbp2, stronger effect = lower value 1.01 | locus YCL016C, strain dcc1, stronger effect = lower value 0.994 | locus YCL029C, strain bik1, stronger effect = lower value 1.01 | locus YCL069W, strain vba3, stronger effect = lower value 1.02 | locus YCR088W, strain abp1, stronger effect = lower value 1.01 | locus YDL005C, strain med2, stronger effect = lower value 0.995 | locus YDL035C, strain GPR1, stronger effect = lower value 1.03 | locus YDL074C, strain BRE1, stronger effect = lower value 0.984 | locus YDL101C, strain DUN1, stronger effect = lower value 1 | locus YDL134C, strain PPH21, stronger effect = lower value 0.999 | locus YDL185W, strain tfp1, stronger effect = lower value 0.992 | locus YDL192W, strain arf1, stronger effect = lower value 1.01 | locus YDR001C, strain nth1, stronger effect = lower value 1.01 | locus YDR069C, strain doa4, stronger effect = lower value 1.03 | locus YDR101C, strain arx1, stronger effect = lower value 1.01 | locus YDR150W, strain NUM1, stronger effect = lower value 1.01 | locus YDR159W, strain sac3, stronger effect = lower value 1.02 | locus YDR162C, strain NBP2, stronger effect = lower value 1 | locus YDR195W, strain ref2 1.01 | locus YDR297W, strain sur2, stronger effect = lower value 1.01 | locus YDR318W, strain mcm21, stronger effect = lower value 1.03 | locus YDR334W, strain swr1, stronger effect = lower value 0.993 | locus YDR335W, strain msn5, stronger effect = lower value 1.01 | locus YDR388W, stronger effect = lower value 1.02 | locus YDR392W, strain spt3, stronger effect = lower value 0.921 | locus YDR502C, strain sam2, stronger effect = lower value 0.982 | locus YEL003W, strain gim4, stronger effect = lower value 1 | locus YEL037C, strain rad23, stronger effect = lower value 1 | locus YEL061C, strain CIN8 (second series), stronger effect = lower value 0.999 | locus YEL061C, strain CIN8, stronger effect = lower value 1.01 | locus YER015W, strain faa2, stronger effect = lower value 1.02 | locus YER016W, strain bim1, stronger effect = lower value 1.01 | locus YER110C, stronger effect = lower value 1.01 | locus YER111C, strain swi4, stronger effect = lower value 1.01 | locus YER155C, strain BEM2 (second series), stronger effect = lower value 0.936 | locus YER155C, strain BEM2, stronger effect = lower value 1.01 | locus YER167W, strain BCK2, stronger effect = lower value 1.03 | locus YFR010W, strain ubp6, stronger effect = lower value 1.02 | locus YGL078C, strain dbp3, stronger effect = lower value 1 | locus YGL086W, strain mad1, stronger effect = lower value 1.01 | locus YGL167C, strain pmr1, stronger effect = lower value 1.01 | locus YGL173C, strain kem1, stronger effect = lower value 1.01 | locus YGL227W, strain vid30, stronger effect = lower value 0.998 | locus YGL240W, strain doc1, stronger effect = lower value 1.01 | locus YGL248W, strain PDE1, stronger effect = lower value 1 | locus YGL253W, strain hxk2, stronger effect = lower value 1 | locus YGR078C, strain PAC10, stronger effect = lower value 0.99 | locus YGR135W, strain pre9, stronger effect = lower value 0.978 | locus YGR229C, strain SMI1, stronger effect = lower value 1.01 | locus YGR252W, strain gcn5, stronger effect = lower value 0.989 | locus YHR013C, strain ard1, stronger effect = lower value 1.07 | locus YHR027C, strain rpn1, stronger effect = lower value 1 | locus YHR030C, strain SLT2, stronger effect = lower value 1.01 and 0.961 | locus YHR079C, strain IRE1 (second series), stronger effect = lower value 0.998 | locus YHR079C, strain IRE1, stronger effect = lower value 0.962 | locus YHR094C, strain hxt1, stronger effect = lower value 1.01 | locus YHR129C, strain ARP1, stronger effect = lower value 1.01 | locus YHR142W, strain chs7, stronger effect = lower value 0.977 | locus YHR200W, strain rpn10, stronger effect = lower value 1 | locus YIL066C, strain RNR3, stronger effect = lower value 1.01 | locus YIL073C, strain SPO22, stronger effect = lower value 1.04 | locus YIL125W, strain kgd1, stronger effect = lower value 1 | locus YIR030C, strain dcg1, stronger effect = lower value 1 | locus YJL092W, strain hpr5, stronger effect = lower value 1.01 | locus YJL095W, strain BCK1 (second series), stronger effect = lower value 1.01 | locus YJL095W, strain BCK1, stronger effect = lower value 0.987 and 0.964 | locus YJL115W, strain asf1, stronger effect = lower value 0.991 | locus YJL129C, strain trk1, stronger effect = lower value 1.01 | locus YJL134W, strain LCB3, stronger effect = lower value 1.01 | locus YJL154C, strain vps35, stronger effect = lower value 1.01 | locus YJL164C, strain tpk1, stronger effect = lower value 0.975 | locus YJL166W, strain qcr8, stronger effect = lower value 1.03 | locus YJL168C, strain set2, stronger effect = lower value 1 | locus YJL187C, strain SWE1 (second series), stronger effect = lower value 0.995 | locus YJL187C, strain SWE1, stronger effect = lower value 1.01 | locus YJR043C, strain POL32, stronger effect = lower value 1.03 | locus YJR066W, strain TOR1, stronger effect = lower value 0.911 | locus YJR075W, strain HOC1, stronger effect = lower value 0.977
